# Reference: PubChem BioAssay AID1508600 (Functional Genomics Laboratory (NCATS/FGL), 2020)
# About 3,700 (7%) of roughly 53,000 sequences were called active.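 The calls were made as follows: active = gene knockdowns whose robust z-score for IL-1 alpha signal is at least 2 or at most -2, so actives lie on both sides; inactive = the rest.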 Only a selection was taken, and actives are over-represented in it overall.
# Assay: Components of the Cytosolic LPS Sensing Pathway: Gene Identification via Genome-wide siRNA Screen;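 also: robust z of the log signal after scaling to non-targeting control siRNA wells of the plate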
# Conditions: RAW264.7 macrophages, IL-1a HTRF, actives lie on both sides, screened at 100 nM (by protocol), cells primed 5 h with Pam3CSK4 first
# In short: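 Cells (RAW264.7, 1×10^4 per well) were transfected with siRNA at 100 nM and cultured 48h at 37 degrees C. Pam3CSK4 was added for 5 hours; LipidA transfection followed for 24 hour. IL-1a was then measured by HTRF.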
row,Sequence,z-score
1,GCUCACAGCAGCAUUUUACTT against 1700034H15Rik,-2.48 (active)
2,GGCUUGAUCAUGACUUAAATT against Armc8,0.638 (inactive)
3,GGGUUAUGGAUUUGAAGUGTT against Tmem131l,1.3 (inactive)
4,GGUUCUAAUUAGAGAAACATT against Tcte1,0.461 (inactive)
5,GGCAAAGUUGUCCUAAGGUTT against Rab27b,2.54 (active)
6,CGCGGUGUUCGACAUCUUGTT against Noc4l,2.12 (active)
7,GCGUGGAUAGUUUCACAGCTT against Fbp1,-0.142 (inactive)
8,GGACAUGACAUCCAAAGACTT against Prmt1,-0.649 (inactive)
9,GGAUAAAAUUGCUUUACUGTT against Srek1ip1,2.63 (active)
10,GGGCCAAGGAACCUAUUUGTT against Ltbr,0.58 (inactive)
11,CGCACUUUGGCUUGUAAUUTT against Smad6,0.327 (inactive)
12,GGAAACUUGUUGAAGAGAUTT against Ptprz1,2.37 (active)
13,GGUCCAUGAUUGAAACACGTT against Srpr,0.798 (inactive)
14,GGAUAACUACAGGAAUAAGTT against Spam1,-0.701 (inactive)
15,CGAAUCAUGUGUUUGCACATT against Camkk2,1.21 (inactive)
16,CCUGAUGCACUACUCGUCUTT against Dmbx1,-0.131 (inactive)
17,GCUCUCAGCAAAAACCGAGTT against Kif26b,2.98 (active)
18,GGCAAUUUUCAGAGAAGUUTT against Fosb,-2.08 (active)
19,GGUCAACUCCUUUAUGAGCTT against Apoa4,-0.238 (inactive)
20,CCUUGACCCAGAUUGAGAATT against Xkr6,0.363 (inactive)
21,GUGGACAUCCUCUCUGUCATT against Tmem54,-2.23 (active)
22,GGUUCUCUACAAAGUAAGUTT against Slc35e1,-0.0459 (inactive)
23,GGAGUUCCUAUUUAAUCCCTT against Hoxb8,-0.419 (inactive)

row,Sequence,z-score
1,GGAAGAGAGCGAUUAAAUUTT against Rsrc2,0.839 (inactive)
2,GGAGGUAUUAUCUGAAUUGTT against Utp14a,1.17 (inactive)
3,AUGGUGCUGUUUUAUUUGUTT against Olfr671,-0.807 (inactive)
4,GGCGAACAUGCACUUUCACTT against Gramd3,-1.28 (inactive)
5,GGACCUGGUCACCAUCUUGTT against Tram2,-0.3 (inactive)
6,GGGCUUUAUUCAUCCACUCTT against 1700067P10Rik,1.52 (inactive)
7,CCGUAGAGAUCAACAACACTT against Npepl1,0.799 (inactive)
8,GCAUCAUGAACUCCUUUGUTT against H2bc1,-2.43 (active)
9,GGAAAGUGUGUGUUAUAUUTT against Zfp358,1.98 (inactive)
10,GGCUUAAUUGCUAGCCAAGTT against Slc7a13,0.849 (inactive)
11,GGCUUCAAAGGCAAAGUUCTT against Fbf1,-1.5 (inactive)
12,CCACCAUGACUGCAAAUGUTT against Olfr1469,-0.817 (inactive)
13,GGCCAGUUUAAACCAGUCUTT against Frmd6,0.583 (inactive)
14,AAGGUCGUUUACAUGAACATT against Fbxw20,1.19 (inactive)
15,CCUUAUCUCUACCAUCGGUTT against Hyal2,0.0745 (inactive)
16,GGCCUAUCAAAAUUCAGUUTT against Rbm7,1.17 (inactive)
17,GGAGUUUACAGAAAUUAUCTT against Pecam1,0.214 (inactive)
18,CGGUACUAAACAUUACCUCTT against Olfr633,0.957 (inactive)
19,GCCUGUCAUGGUUAUGACCTT against Shbg,-0.803 (inactive)
20,GGAAAAUGAAGGUUCAGAATT against Pkib,-0.185 (inactive)
21,GGCCAGAGACUGCCUGAUUTT against Acaa1b,0.225 (inactive)
22,GCCAUUCUCCAACAAUCGATT against Evc,-1.69 (inactive)
23,GGUGGAUUCUAUUAAAUGCTT against Gm14461,0.462 (inactive)

row,Sequence,z-score
1,CGGAAGAAGCCAGUUAAGATT against Apol9b,0.665 (inactive)
2,CGAUGUACUCCAUGUUGGGTT against Bpifb6,3.47 (active)
3,GGAGCUCUUCCAGUUGUUUTT against Khk,-1.51 (inactive)
4,GGGACCAAGAAGGAUAACUTT against Flrt1,1.4 (inactive)
5,GGAAUUCAAUCAGUUUGCUTT against Dysf,1.06 (inactive)
6,GGCAAUGAAUUUAACAAUCTT against Zfp874a,-0.351 (inactive)
7,GCCUAACCUGGUAUCCCAGTT against Zfp92,-1.03 (inactive)
8,GGAACAGGAGAAUGACAUCTT against D5Ertd579e,-1.25 (inactive)
9,GGAUGAAGAUGGAGAUCUUTT against Tfg,2.14 (active)
10,GGUAGUGAGUACUUUGGAATT against Amy2a5,-1.16 (inactive)
11,GGAGGAAUACGUAUACUUCTT against Dipk1c,2.16 (active)
12,GGUCAAACUGAAGAAGGAGTT against Slc7a7,-1.24 (inactive)
13,GCAGUGUCCAAAGCACUUUTT against Slc6a9,-1.14 (inactive)
14,GGAUUCUCACAAGUAAUUCTT against Ifi203,0.272 (inactive)
15,CGAUUUUACCAACCGCUGCTT against Chtf18,0.702 (inactive)
16,GCCUGACAUUGGGACAAAGTT against Trim34a,0.179 (inactive)
17,GGUAACUGGGAAUUGUGUUTT against Vti1a,0.812 (inactive)
18,GAAAAAAUCUAUCUACCCUTT against Hoxb4,-0.219 (inactive)
19,GGAAAGUUGUGAACUCUAATT against Olfr1157,0.583 (inactive)
20,GCUGGGUCCACAUGAAUCATT against Sucnr1,2.7 (active)
21,CCUGAUCUUGCACUCGAUGTT against Tbx6,0.422 (inactive)
22,GGACAUAAAACUUUUCAGUTT against Foxf2,1.02 (inactive)
23,GCCUUAUCCAUAUCGACUATT against Arrdc1,0.831 (inactive)
